These results are taken from publication PMC7862700, “An all-to-all approach to the identification of sequence-specific readers for epigenetic DNA modifications on cytosine”.

Holding throughout (experiment): DAPPL (digital affinity profiling via proximity ligation, sequencing); 10 mM Tris-HCl pH 7.5, 50 mM NaCl, 1 mM DTT, 4% glycerol, room temperature, 30 min; GST-TFs on glutathione beads, 16-mer random dsDNA library, 0.1% formaldehyde crosslink after washing; high values mean tight binding
One test concerns the target T1, FEV (Homo sapiens, UniProt Q99581 1-238).
T1 sequence: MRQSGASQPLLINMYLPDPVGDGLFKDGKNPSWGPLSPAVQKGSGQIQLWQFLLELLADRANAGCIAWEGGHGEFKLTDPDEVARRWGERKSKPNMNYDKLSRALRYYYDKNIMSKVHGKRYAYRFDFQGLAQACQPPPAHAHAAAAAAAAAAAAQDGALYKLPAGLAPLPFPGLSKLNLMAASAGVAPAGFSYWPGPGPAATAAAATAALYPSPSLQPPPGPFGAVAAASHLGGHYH
Conditions: protein: recombinant; tags: N-terminal GST; dsDNA, one strand shown. The gist of the method:
(§1)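 Binding signal is defined as a hexamer's read frequency for one factor over its frequency for the tag-only sample. To obtain reads, GST-fused human transcription factors were expressed in yeast, captured on glutathione beads, barcoded with DNA and pooled with that sample. Pools met 200 nmole of a 16-mer random double-stranded DNA library in Tris/NaCl/DTT/glycerol buffer for 30 min at room temperature before washing, 0.1% formaldehyde crosslinking, proximity ligation (BsaI/T4 ligase, 1 h, 37 °C), PCR and Illumina NextSeq500 sequencing.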

A further test concerns the target ETV5 (Homo sapiens, UniProt P41161 1-510). The following applies: protein: recombinant; tags: N-terminal GST; dsDNA, one strand shown. The gist of the method: as §1
A further test concerns the target HSF1 (Homo sapiens, UniProt Q00613 1-529). The following applies: protein: recombinant; tags: N-terminal GST; chain copies: 3; dsDNA, one strand shown. The gist of the method: as §1
For another test, the target named is T2, SPIC (Homo sapiens, UniProt Q8N5J4 1-248).
T2 sequence: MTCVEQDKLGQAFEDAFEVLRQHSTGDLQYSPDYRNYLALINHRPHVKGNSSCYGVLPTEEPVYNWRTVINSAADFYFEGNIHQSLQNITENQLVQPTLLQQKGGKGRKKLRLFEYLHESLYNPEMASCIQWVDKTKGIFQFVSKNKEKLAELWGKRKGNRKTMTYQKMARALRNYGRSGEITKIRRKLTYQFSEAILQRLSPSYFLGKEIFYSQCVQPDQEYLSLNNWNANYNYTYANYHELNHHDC
The following applies: protein: recombinant; tags: N-terminal GST; dsDNA, one strand shown. The gist of the method: as §1

For a further test, the target named is ELF4 (Homo sapiens, UniProt Q99607 1-663). The following applies: protein: recombinant; tags: N-terminal GST; dsDNA, one strand shown. The gist of the method:
as §1

In another test the target is T3, ELK4 (Homo sapiens, UniProt P28324-2 1-405).
T3 sequence: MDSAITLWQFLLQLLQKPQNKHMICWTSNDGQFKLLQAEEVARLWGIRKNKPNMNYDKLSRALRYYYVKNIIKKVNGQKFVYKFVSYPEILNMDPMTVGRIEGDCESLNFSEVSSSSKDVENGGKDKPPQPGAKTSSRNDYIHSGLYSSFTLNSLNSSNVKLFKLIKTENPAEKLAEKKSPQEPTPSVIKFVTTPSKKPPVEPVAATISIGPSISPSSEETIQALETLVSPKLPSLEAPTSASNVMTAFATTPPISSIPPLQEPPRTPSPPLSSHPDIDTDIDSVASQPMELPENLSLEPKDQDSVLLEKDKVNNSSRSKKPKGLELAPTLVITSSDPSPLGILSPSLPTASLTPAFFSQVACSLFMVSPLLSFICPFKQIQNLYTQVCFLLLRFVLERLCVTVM
Conditions: protein: recombinant; tags: N-terminal GST; dsDNA, one strand shown. The gist of the method: as §1

A further test deals with T4, ETV2 (Homo sapiens, UniProt O00321 1-342).
T4 sequence: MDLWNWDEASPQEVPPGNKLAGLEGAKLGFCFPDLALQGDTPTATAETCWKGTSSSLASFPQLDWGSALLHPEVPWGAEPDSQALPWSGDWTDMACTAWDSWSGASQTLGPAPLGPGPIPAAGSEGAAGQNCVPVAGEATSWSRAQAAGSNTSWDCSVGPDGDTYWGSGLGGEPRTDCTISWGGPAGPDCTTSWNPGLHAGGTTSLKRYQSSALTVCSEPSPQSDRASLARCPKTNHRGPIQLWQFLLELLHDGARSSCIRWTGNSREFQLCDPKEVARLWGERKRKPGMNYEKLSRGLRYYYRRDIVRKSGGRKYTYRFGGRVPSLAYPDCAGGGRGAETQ
The following applies: protein: recombinant; tags: N-terminal GST; dsDNA, one strand shown. The gist of the method: as §1

Another test concerns the target T5, ELF3 (Homo sapiens, UniProt P78545 1-371).
T5 sequence: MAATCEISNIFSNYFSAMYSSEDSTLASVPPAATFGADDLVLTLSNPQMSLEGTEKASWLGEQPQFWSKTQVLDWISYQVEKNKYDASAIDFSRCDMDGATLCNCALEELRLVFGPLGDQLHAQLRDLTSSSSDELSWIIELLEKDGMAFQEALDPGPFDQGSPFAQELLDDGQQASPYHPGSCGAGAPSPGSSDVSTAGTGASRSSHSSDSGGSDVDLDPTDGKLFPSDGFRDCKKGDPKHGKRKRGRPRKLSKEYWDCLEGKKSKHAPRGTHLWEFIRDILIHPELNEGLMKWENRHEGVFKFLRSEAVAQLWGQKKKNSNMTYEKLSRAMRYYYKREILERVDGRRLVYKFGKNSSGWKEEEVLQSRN
Conditions: protein: recombinant; tags: N-terminal GST; dsDNA, one strand shown. The gist of the method: as §1

A further test deals with CRX (Homo sapiens, UniProt O43186 1-299). Conditions: protein: recombinant; tags: N-terminal GST; dsDNA, one strand shown. The gist of the method: as §1
Sequence of CRX (O43186 whole entry): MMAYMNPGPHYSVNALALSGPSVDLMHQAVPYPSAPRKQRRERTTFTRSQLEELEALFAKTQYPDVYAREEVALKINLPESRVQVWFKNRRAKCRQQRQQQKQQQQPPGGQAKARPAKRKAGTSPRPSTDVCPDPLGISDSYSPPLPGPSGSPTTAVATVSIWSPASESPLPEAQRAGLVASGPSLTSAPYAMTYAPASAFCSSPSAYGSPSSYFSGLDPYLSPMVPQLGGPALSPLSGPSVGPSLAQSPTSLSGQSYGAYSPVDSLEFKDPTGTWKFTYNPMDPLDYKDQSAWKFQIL
Another test has as its target ETV1 (Homo sapiens, UniProt P50549 1-477). Conditions: protein: recombinant; tags: N-terminal GST; dsDNA, one strand shown. The gist of the method: as §1
The next test addresses T6, ERF (Homo sapiens, UniProt P50548 1-548).
T6 sequence: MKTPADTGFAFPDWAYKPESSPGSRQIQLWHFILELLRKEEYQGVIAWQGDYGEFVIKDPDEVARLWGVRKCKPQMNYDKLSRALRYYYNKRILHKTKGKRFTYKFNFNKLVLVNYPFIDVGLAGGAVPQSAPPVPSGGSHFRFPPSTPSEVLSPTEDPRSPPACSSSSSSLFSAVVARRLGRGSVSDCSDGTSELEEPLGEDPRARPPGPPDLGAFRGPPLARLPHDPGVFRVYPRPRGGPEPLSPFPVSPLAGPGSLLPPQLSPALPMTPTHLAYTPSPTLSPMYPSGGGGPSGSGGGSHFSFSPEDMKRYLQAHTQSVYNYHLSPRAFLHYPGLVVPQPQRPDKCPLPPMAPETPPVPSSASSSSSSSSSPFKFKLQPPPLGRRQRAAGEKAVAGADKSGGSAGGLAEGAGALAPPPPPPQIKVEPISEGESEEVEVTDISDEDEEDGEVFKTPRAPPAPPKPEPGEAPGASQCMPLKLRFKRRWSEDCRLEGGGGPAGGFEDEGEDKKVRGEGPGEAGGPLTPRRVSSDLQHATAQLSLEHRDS
Conditions: protein: recombinant; tags: N-terminal GST; dsDNA, one strand shown. The gist of the method: as §1

The target in a further test is T7, ETV3L (Homo sapiens, UniProt Q6ZN32 1-361).
T7 sequence: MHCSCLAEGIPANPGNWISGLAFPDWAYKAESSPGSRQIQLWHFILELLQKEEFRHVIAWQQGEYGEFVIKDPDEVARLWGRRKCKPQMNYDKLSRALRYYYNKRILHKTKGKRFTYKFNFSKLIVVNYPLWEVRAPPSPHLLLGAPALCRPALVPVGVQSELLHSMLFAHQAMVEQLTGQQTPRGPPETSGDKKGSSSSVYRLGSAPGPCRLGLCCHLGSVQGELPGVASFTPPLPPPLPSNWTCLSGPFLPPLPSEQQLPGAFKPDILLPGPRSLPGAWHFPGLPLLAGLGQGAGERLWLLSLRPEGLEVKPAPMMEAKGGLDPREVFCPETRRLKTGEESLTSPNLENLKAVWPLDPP
The following applies: protein: recombinant; tags: N-terminal GST; dsDNA, one strand shown. The gist of the method:
as §1

In another test the target is T8, ETS2 (Homo sapiens, UniProt P15036 1-469).
T8 sequence: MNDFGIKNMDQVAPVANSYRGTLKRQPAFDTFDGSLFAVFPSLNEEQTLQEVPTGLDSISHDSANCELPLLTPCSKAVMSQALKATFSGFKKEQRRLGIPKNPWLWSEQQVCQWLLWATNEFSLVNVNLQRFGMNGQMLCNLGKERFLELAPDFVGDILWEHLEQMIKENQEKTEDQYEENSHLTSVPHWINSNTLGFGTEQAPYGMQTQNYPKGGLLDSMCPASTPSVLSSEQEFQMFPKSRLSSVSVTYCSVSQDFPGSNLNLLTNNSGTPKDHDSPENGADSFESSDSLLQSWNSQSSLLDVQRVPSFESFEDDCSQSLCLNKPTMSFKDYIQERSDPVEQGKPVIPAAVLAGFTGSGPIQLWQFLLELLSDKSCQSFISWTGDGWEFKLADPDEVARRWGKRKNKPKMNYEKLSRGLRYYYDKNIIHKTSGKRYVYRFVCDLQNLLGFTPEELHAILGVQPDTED
Conditions: protein: recombinant; tags: N-terminal GST; dsDNA, one strand shown. The gist of the method:
as §1

For the next test, the target named is T9, SPDEF (Homo sapiens, UniProt O95238 1-335).
T9 sequence: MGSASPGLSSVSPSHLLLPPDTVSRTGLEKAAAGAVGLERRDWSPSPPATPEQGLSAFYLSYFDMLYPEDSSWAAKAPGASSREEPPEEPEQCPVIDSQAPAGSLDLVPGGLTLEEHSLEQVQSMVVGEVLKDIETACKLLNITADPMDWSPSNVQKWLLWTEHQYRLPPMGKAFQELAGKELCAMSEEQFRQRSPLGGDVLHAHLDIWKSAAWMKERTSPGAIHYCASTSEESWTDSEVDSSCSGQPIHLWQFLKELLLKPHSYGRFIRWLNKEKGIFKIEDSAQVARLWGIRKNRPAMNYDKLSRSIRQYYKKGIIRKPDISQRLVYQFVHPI
The following applies: protein: recombinant; tags: N-terminal GST; dsDNA, one strand shown. The gist of the method:
as §1

The next test has as its target T10, ETV7 (Homo sapiens, UniProt Q9Y603 1-341).
T10 sequence: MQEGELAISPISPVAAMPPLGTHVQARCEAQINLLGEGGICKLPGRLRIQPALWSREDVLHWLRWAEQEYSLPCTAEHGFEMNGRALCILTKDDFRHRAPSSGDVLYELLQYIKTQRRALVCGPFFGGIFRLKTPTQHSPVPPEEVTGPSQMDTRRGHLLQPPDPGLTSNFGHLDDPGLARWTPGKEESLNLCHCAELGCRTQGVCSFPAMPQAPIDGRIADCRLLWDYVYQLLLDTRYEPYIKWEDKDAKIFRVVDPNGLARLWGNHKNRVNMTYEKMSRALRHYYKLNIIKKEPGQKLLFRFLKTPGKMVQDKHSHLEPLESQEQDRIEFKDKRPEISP
Conditions: protein: recombinant; tags: N-terminal GST; dsDNA, one strand shown. The gist of the method:
as §1

The next test concerns the target T11, ELF5 (Homo sapiens, UniProt Q9UKW6-2 1-255).
T11 sequence: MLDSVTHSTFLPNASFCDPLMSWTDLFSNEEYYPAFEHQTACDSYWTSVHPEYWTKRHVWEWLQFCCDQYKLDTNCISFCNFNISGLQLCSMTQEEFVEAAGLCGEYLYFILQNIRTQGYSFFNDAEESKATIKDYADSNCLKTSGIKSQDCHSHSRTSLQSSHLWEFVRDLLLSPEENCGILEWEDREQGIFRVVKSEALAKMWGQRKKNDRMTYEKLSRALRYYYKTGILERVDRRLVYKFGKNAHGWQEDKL
The following applies: protein: recombinant; tags: N-terminal GST; dsDNA, one strand shown. The gist of the method:
as §1

A further test deals with T12, ETV3 (Homo sapiens, UniProt P41162-2 1-143).
T12 sequence: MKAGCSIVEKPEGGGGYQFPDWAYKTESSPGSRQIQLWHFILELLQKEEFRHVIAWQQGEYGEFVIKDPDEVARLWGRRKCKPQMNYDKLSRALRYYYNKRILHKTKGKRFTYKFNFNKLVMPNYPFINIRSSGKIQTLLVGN
The following applies: protein: recombinant; tags: N-terminal GST; dsDNA, one strand shown. The gist of the method: as §1

Another test has as its target ETV6 (Homo sapiens, UniProt P41212 1-452). The following applies: protein: recombinant; tags: N-terminal GST; dsDNA, one strand shown. The gist of the method:
as §1

Sequence of ETV6 (P41212 whole entry): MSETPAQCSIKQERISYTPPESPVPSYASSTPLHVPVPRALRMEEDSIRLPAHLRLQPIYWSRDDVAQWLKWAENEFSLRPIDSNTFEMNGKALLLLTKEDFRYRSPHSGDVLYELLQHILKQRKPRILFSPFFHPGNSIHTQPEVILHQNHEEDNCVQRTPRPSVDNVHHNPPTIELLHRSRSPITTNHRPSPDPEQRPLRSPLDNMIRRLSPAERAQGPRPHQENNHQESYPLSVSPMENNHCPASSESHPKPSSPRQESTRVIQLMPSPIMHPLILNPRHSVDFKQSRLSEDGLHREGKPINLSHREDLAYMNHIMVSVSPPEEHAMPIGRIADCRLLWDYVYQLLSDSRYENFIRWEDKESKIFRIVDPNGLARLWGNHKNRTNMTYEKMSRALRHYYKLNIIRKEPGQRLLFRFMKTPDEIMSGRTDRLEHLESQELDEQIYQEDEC
Sequence of ETV1 (P50549 whole entry): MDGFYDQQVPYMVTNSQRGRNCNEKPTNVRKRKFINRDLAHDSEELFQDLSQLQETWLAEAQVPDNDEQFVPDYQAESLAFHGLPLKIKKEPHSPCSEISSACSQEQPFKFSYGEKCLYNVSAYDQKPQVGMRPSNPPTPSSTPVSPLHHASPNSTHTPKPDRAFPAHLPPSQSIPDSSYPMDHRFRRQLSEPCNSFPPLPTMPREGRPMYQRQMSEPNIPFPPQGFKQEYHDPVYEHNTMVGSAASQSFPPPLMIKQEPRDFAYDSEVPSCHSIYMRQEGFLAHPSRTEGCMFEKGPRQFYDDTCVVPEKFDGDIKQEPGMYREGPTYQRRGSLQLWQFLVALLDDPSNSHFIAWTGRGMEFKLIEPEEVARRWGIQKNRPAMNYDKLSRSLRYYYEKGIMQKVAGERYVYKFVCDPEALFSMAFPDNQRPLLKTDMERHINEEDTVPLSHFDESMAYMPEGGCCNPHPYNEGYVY
Sequence of ELF4 (Q99607 whole entry): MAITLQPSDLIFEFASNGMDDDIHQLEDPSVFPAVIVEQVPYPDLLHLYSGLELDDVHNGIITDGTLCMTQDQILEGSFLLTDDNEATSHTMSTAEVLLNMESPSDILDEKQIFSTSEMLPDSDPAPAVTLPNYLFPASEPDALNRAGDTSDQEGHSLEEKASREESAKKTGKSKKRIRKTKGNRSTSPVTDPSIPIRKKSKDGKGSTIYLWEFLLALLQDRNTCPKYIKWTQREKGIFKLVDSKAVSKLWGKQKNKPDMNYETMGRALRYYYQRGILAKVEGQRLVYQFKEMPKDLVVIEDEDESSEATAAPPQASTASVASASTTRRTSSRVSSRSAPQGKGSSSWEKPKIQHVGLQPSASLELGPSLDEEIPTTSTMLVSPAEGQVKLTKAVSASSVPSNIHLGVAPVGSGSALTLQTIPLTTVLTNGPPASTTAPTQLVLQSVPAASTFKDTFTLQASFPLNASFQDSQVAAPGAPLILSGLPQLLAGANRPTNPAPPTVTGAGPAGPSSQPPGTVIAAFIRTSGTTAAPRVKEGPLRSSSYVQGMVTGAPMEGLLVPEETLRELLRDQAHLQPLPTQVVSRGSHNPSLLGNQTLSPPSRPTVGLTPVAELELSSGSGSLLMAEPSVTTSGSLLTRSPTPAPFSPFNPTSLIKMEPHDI
Sequence of HSF1 (Q00613 whole entry): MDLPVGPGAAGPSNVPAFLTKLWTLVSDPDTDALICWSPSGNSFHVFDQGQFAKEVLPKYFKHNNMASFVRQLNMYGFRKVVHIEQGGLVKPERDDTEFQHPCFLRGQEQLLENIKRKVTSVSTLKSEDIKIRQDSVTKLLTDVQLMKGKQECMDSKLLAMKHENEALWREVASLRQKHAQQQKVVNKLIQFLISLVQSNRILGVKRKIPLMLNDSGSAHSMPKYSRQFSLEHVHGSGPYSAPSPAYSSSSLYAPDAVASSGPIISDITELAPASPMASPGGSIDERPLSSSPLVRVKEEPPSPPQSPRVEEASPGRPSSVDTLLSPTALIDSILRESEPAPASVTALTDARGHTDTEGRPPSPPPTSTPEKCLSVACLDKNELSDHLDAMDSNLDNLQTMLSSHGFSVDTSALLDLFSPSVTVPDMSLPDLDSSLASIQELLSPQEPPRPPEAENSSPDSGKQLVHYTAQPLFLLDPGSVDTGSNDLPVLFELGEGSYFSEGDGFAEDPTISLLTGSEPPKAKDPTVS
Sequence of ETV5 (P41161 whole entry): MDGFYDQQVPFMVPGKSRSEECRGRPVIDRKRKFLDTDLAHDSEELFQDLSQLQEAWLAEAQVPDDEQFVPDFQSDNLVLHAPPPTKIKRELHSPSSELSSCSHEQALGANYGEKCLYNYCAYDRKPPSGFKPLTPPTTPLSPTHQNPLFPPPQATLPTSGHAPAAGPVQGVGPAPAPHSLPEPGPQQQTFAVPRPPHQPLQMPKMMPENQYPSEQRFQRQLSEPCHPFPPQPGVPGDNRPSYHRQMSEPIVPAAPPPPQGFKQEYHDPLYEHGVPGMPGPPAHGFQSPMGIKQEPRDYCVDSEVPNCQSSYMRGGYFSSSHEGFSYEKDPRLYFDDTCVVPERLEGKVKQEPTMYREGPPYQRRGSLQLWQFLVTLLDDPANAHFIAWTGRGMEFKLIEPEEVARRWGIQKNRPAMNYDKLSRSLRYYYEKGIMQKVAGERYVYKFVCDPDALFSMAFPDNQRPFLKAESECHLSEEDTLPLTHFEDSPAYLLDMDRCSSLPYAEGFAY

TAGTTA: the binding signal was 1.07 fold enrichment (6-mer frequency, TF over GST control) with FEV; 1.19 fold enrichment (6-mer frequency, TF over GST control) in the test with ETV5; 1.26 fold enrichment (6-mer frequency, TF over GST control) with HSF1; 1.11 fold enrichment (6-mer frequency, TF over GST control) with SPIC; 1.15 fold enrichment (6-mer frequency, TF over GST control) with ELF4; 1.26 fold enrichment (6-mer frequency, TF over GST control) with ELK4. In addition, the binding signal with ETV2 was 1.09 fold enrichment (6-mer frequency, TF over GST control); with ELF3 it was 1.29 fold enrichment (6-mer frequency, TF over GST control); with CRX, 1.54 fold enrichment (6-mer frequency, TF over GST control); with ETV1, 1.05 fold enrichment (6-mer frequency, TF over GST control); in the test with ERF it was 1.18 fold enrichment (6-mer frequency, TF over GST control); with ETV3L it was 1.1 fold enrichment (6-mer frequency, TF over GST control). The binding signal with ETS2 is 1.12 fold enrichment (6-mer frequency, TF over GST control); with SPDEF it was 1.06 fold enrichment (6-mer frequency, TF over GST control); with ETV7, 1.1 fold enrichment (6-mer frequency, TF over GST control); with ELF5, 1.06 fold enrichment (6-mer frequency, TF over GST control); in the test with ETV3, 1.12 fold enrichment (6-mer frequency, TF over GST control); with ETV6, 1.16 fold enrichment (6-mer frequency, TF over GST control).
